Compound activity (PubChem BioAssay)
Hits are enriched below; roughly 2.5% of the tested compounds scored in any of these assays.
Cruzain noTriton: blocks cruzain activity in detergent-free assay; P25779; purified cruzain, Z-FR-AMC fluorescence, no detergent; Potency, µM, actives largely listed as inhibitors; 200,000 compounds, 2.3% hits; note: nearly all actives have a fitted effect of over 40% in size
Target sequence (P25779 123-467 limits assumed): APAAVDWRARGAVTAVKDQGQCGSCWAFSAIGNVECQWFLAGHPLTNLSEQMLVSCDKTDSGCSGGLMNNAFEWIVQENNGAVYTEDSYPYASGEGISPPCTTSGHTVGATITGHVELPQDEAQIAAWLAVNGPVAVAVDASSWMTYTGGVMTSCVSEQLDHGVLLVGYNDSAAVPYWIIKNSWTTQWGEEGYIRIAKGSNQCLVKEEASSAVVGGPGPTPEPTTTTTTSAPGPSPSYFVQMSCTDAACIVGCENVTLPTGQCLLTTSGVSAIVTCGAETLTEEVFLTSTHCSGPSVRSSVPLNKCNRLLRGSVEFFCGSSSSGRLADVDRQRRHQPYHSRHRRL
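Purified cruzain at 1.5 nM, pre-incubated 15 min with compound at room temperature in 100 mM sodium acetate pH 5.5, 5 mM DTT, 0.00005% Triton X-100. Reaction started with 2 uM Z-FR-AMC; AMC fluorescence increase over 60 s gives rate.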
Cruzain inh Det: blocks cruzain activity in presence of Triton detergent. P25779. purified cruzain, Z-FR-AMC fluorescence, 0.01% Triton. Potency, µM, most hits filed as inhibitors. 200,000 compounds, 0.43% hits. AID 1478; note: nearly all actives have a fitted effect of over 40% in size
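Detergent-containing run (0.01% Triton X-100) in acetate buffer pH 5.5 with 5 mM DTT: enzyme at 1.5 nM final, 15 min compound preincubation at room temperature, then 2 uM Z-FR-AMC substrate. Activity taken as 60 s fluorescence increase at 360/450 nm.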
Hits are given with their value; – = inactive; ? = inconclusive. Calls come from the whole dose curve; as a rule, active = well fitted curve in the direction sought with a large enough effect; inconclusive = small, poorly fitted or top-dose-only effect, or another doubt; inactive = no such curve, though single readings can be large; an effect the other way counts as inactive or inconclusive.

SMILES | Cruzain noTriton | Cruzain inh Det
CSCCC(NC(=O)C12CC3CC(CC(C3)C1)C2)C(=O)OCC(=O)c1ccc(C)cc1 (stereo unspecified) | – | –
Cc1ccc(NC(=O)CCC(=O)OCC(=O)c2ccc(-c3ccccc3)cc2)cc1 | – | –
O=C(NCc1ccccc1)c1ccc(NC(=O)c2nsc3ccccc23)cc1 | – | –
CCc1ccc(CNc2ccc(O)cc2)cc1 | 31.6µM | –
CCOc1ccc(C2C(C#N)=C(N)SC(N)=C2C#N)c(OCC)c1 | – | –
Cc1ccccc1-n1c(SCC(N)=O)nc2sc(-c3ccccc3)cc2c1=O | – | –
CCN(CC(=O)O)CC(=O)O | – | –
Cc1cc(NC(=O)CSc2nnc(Nc3ccccc3)s2)no1 | 16µM | –
c1ccc(CNc2oc(-c3ccccc3)nc2-c2ccccc2)cc1 | – | –
CC(C)CNC(=O)N1[C@H](c2cccs2)[C@@H](C)C(=O)[C@@H](C)[C@@H]1c1cccs1 | – | –
COc1ccc(CN(C)c2ccc(-c3nc(-c4ccccc4)no3)cc2[N+](=O)[O-])cc1 | – | –
CC1=Nc2cc(C(=O)NCCc3ccccc3)ccc2Sc2c(C)ccc(C)c21 | ? | –
NC(=S)N/N=C\c1c[nH]c2ccccc12 | 0.316µM | 0.708µM
N#Cc1c(NC(=O)CCN2C(=O)c3ccccc3C2=O)oc(-c2ccccc2)c1-c1ccccc1 | ? | –
C=C/C1=C/Cc2ccccc2[C@H](C[N+](=O)[O-])C(C(C)=O)(C(=O)OC)C1 (stereo partly specified) | – | –
Cc1ccc(NC(=O)CN2CCC(NC(=O)C3CCCCC3)CC2)c(Br)c1 | – | –
COc1cccc(-n2c(=O)c3cc(OC)c(OC)cc3n(CC(=O)Nc3ccc(F)cc3)c2=O)c1 | – | –
Cc1cc(C(=O)CN2C(=O)NC3(CCCc4ccccc43)C2=O)c(C)n1Cc1ccco1 (stereo unspecified) | ? | –
O=C1N/C(=N/N=C/c2ccccc2)SC1(c1ccccc1)c1ccccc1 | 4µM | –
O=[N+]([O-])c1ccc(N2CCCC2)cc1NC(c1ccccc1)c1ccccc1 | 10µM | –
O=C(NC1CCN(C(=O)N2c3ccccc3Sc3ccccc32)CC1)c1ccccc1F | 20µM | –
O=c1c2ccccc2nc(SCc2ccccc2)n1Cc1ccco1 | – | –
Oc1oc(-c2ccccc2)nc1C=Nc1ccccc1 | – | –
O=C(Nc1ccc(F)c(F)c1)c1cc(S(=O)(=O)N2CCN(c3ccccn3)CC2)ccc1F | – | –
Cc1ccc(-c2noc(CN(C3CCCCC3)S(=O)(=O)c3ccc(F)cc3)n2)cc1 | – | –
SMILES | Cruzain noTriton | Cruzain inh Det
C=CCOc1ccc(CC(=O)O)cc1Cl | – | –
COc1ccccc1-c1nc2c(c(SCc3cccc(Cl)c3)n1)Cc1c(CO)cnc(C)c1O2 | ? | –
CC(C)CCC(C)N=Cc1c(O)n(Cc2ccccc2)c(=O)c2ccccc12 (stereo unspecified) | ? | –
Cc1ccc(-n2ncc(C(=O)NC3CCCCC3)c2C2CCN(C(=O)OC(C)(C)C)CC2)cc1 | – | –
Cc1ccc(NC(=O)N2CCc3c(sc4c3CCCC4)C2c2ccccc2)cc1F (stereo unspecified) | 7.9µM | –
COc1ccccc1CNC(=O)c1ccc(CSc2nc3ccncc3n2Cc2ccccc2C)cc1 | ? | –
O=C(c1ccncc1)N1CCC2(CCCN(c3ccccn3)C2)CC1 | ? | –
Cc1cc(CNC(=O)[C@@H]2C[C@H]2[C@@H](NP(=O)(c2ccccc2)c2ccccc2)c2ccccc2)nn1C | – | –
Cc1cccc(OCC(=O)NCc2ccncc2)c1C | – | –
COc1cccc(Cn2cnc3c(NS(=O)(=O)c4ccc(Cl)cc4Cl)c(C)c(C)cc32)c1 | 32µM | –
CCCCc1ccc(N=N/C(C(=O)Nc2ccc(NC(C)=O)cc2OC)=C(/C)O)cc1 | – | 10µM
O=C(/C=C/c1ccco1)NC(=S)Nc1cccc(-c2nc3ccccc3o2)c1 | 10µM | –
O=C(Nc1nc2ccc(Cl)cc2s1)c1ccc(Br)o1 | 20µM | –
COc1cc(NC(=O)CSc2nc3nc(C)c(Cc4ccc(C)cc4)c(C)n3n2)cc(OC)c1 | – | –
Cc1ccc(-n2ncc3c(=O)n(CC(=O)Nc4cccc(Cl)c4)cnc32)cc1C | 16µM | –
COc1ccc(N2C(=O)CC(S/C(N)=N/N=C/c3ccnc4ccccc34)C2=O)cc1 (stereo unspecified) | 10µM | 25µM
CCc1cccc(C)c1NC(=O)CCCSc1nc2ccccc2s1 | – | –
CCOC(=O)c1c(NC(=O)C2=C(C)NC(=S)NC2c2ccc(F)cc2F)sc(C)c1C (stereo unspecified) | ? | –
O=C(O)c1cc[c]([Hg][S]c2ncnc3nc[nH]c23)cc1 | – | –
Cc1cccc2sc(NNC(=O)c3ccc(S(=O)(=O)N4CCCC(C)C4)cc3)nc12 (stereo unspecified) | – | –
O=C1OCCN1C(=O)[C@H]1[C@H](c2ccc([N+](=O)[O-])cc2)C(c2ccc(F)cc2)=NN1c1ccccc1 | ? | –
CC1CCN(C(=O)N2c3ccccc3Sc3ccccc32)CC1 | – | –
CCCC/C=C/C(NC(=O)c1ccccc1)c1ccccc1 (stereo unspecified) | – | –
COc1ncc2nc(-c3ccc(F)cc3)c(=O)n(-c3ccccc3)c2n1 | – | –
CCc1ccc2oc(C(=O)NCC(c3ccc(Cl)cc3)N3CCOCC3)c(C)c2c1 (stereo unspecified) | – | –
SMILES | Cruzain noTriton | Cruzain inh Det
CCOc1ccccc1N/C(=N/c1nc(C)cc(C)n1)NC(=O)Nc1ccc(Cl)c(Cl)c1 | 4µM | –
CCOc1ccc(S(=O)(=O)N2CCN(c3ccc(C)cc3C)CC2)c2ccccc12 | 3.2µM | –
COc1cccc(N2CCN(S(=O)(=O)c3cn(C)c(C)n3)CC2)c1 | – | –
COc1ccc(N2C(=O)CC(S/C(N)=N/N=C(\C)c3cccs3)C2=O)cc1 (stereo unspecified) | – | –
O=C(Nc1ccc(F)cc1F)c1ccc(-n2cnc3cccnc32)cc1 | – | –
CCN=C(NCC)SC1CC(=O)N(c2ccc(OC)cc2)C1=O (stereo unspecified) | – | –
Cc1ccc(O)c(C(=O)c2cc(C(=O)NCCc3ccccc3)c(=O)n(CCc3ccccc3)c2)c1 | 25.1µM | –
Cc1ccc(C)c(N2CCN(S(=O)(=O)c3ccc4[nH]c5c(c4c3)CCCCC5)CC2)c1 | 7.9µM | –
CCCCNC(=O)CSc1nc2ccccc2c(=O)n1Cc1ccc2c(c1)OCO2 | 20µM | –
O=C(Nc1cccc(Cl)c1)c1c(O)c2c(n(Cc3ccccc3)c1=O)CCCC2 | 16µM | –
O=C(COC(=O)/C=C/c1ccc(Cl)cc1)Nc1ccccc1-c1ccccc1 | – | –
COc1ccc2[nH]c3c(c2c1)CCNC3=O | – | –
CC(C(=O)NCc1ccccc1)n1ccc2cc(S(=O)(=O)N3CCCC3)ccc21 (stereo unspecified) | – | –
CC(=O)N1c2ccc(S(=O)(=O)NCCC(=O)Nc3ccc(C)cc3Br)cc2CC1C (stereo unspecified) | – | –
N#Cc1cc2c(=O)n3ccccc3nc2n(CCCN2CCOCC2)c1=O | ? | 28.2µM
Cc1cc(=O)oc2cc(OCC(=O)NCCc3nc4ccccc4[nH]3)ccc12 | 2.5µM | 13µM
